Screens deposited in PubChem BioAssay by National Center for Advancing Translational Sciences (NCATS).
TDP1 cell CPT = growth inhibition of DT40 Tdp1-/-;hTDP1 cells with camptothecin (screen for TDP1 inhibitors) | chicken DT40 Tdp1-/-;hTDP1 cells + 20 nM CPT, ATP luminescence, 48 h | Potency, µM (top dose mostly 46.2 µM), for the others: at the highest dose activity change, negative = growth inhibition, actives largely listed as inhibitors | 420,000 compounds, 12% hits | AID 686979; also: potency is read from the fitted curve at half-maximal effect; nearly all actives have a fitted effect of over 55% in size
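Cell growth measured by CellTiter-Glo luminescence after a minimum 48 h, 37 C compound exposure with 20 nM CPT in Tdp1-knockout DT40 cells stably expressing hTDP1, seeded 400/well; qHTS titration format.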
DT40 TDP1 no CPT = qHTS for Inhibitors of human tyrosyl-DNA phosphodiesterase 1 (TDP1): qHTS in cells in absence of CPT. DT40 Tdp1-/- hTDP1 cells, no CPT, ATP luminescence, 48 h. Potency, µM (highest dose often 46.2 µM), inactives show at the highest dose activity change, negative = growth inhibition, most hits filed as inhibitors. 420,000 compounds, 15% hits. AID 686978, 2013; also: potency is read from the fitted curve at half-maximal effect; nearly all actives have a fitted effect of over 55% in size
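Chicken DT40 Tdp1-/- cells complemented with human TDP1, screened without camptothecin (DMSO vehicle only), 400 cells/well. Compounds pin-transferred, cells incubated at 37 °C for at least 48 hr. Growth read as ATP-dependent luminescence (CellTiter-Glo, 30 min at RT).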
HT1080-NT tox = kills 2HG-producing HT-1080-NT fibrosarcoma cells. HT-1080-NT fibrosarcoma viability, CellTiter-Glo ATP luminescence, 48 h. 360,000 compounds, 1.6% hits. Potency, µM (highest dose often 46.1 µM), for the others: at the highest dose activity, negative = less viability, actives largely listed as cytotoxic;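 also: NT is the 2HG producing partner of a matched IDH1 knockdown line; potency is read from the fitted curve at half-maximal effect; 0% = DMSO-treated cells and -100% = media-only wells without cells; nearly all actives have a fitted effect of over 55% in size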
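750 cells/well, RPMI + 5% FBS; 2 h settle, compound pin-transfer, 48 h at 37 degrees C. CellTiter-Glo 10 min RT, luminescence. Normalized to DMSO and media-only wells.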
HT1080 IDH1KD tx = HT-1080 IDH1 knockdown cell toxicity (counter line); HT-1080 IDH1 knockdown viability, ATP luminescence, 48 h; Potency, µM (top dose mostly 46.1 µM), inactives show at the top dose activity, negative = toxicity, actives largely listed as cytotoxic; 360,000 compounds, 2% hits; AID 686971;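 also: potency is read from the fitted curve at half-maximal effect; 0% = DMSO wells and -100% = cell-free medium wells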
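CellTiter-Glo luminescence after 48 h compound exposure at 37 degrees C of IDH1-knockdown HT-1080 cells in 5% FBS RPMI. %Activity scaled between DMSO wells and cell-free media wells, with curves fitted and assigned curve classes.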
IL1B secr inh = inflammasome signaling inhibition, IL-1 beta readout; 360,000 compounds, 4.7% hits; THP-1 LPS/ATP IL-1B secretion, AlphaLISA, 16 h; hits give low values; activity change, % at 57.5 µM; in the data active = activity change below about -50%; inconclusive = mostly about -30% to -49%
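THP-1 cells pretreated 1 hr with compounds (up to 57.5 uM final), then stimulated with LPS (250 ng/mL final) plus ATP (1.25 mM final); secreted IL-1B measured by AlphaLISA after 16 hr, decreased signal indicating inhibition.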
Numbers without * were called inactive; i = inactive; ? = inconclusive; . = not tested or not shown; ! = a repeat was not active. Hits are enriched below; roughly 19% of the tested compounds scored in any of these assays. Unless noted, calls follow the shape of the dose curve; as a rule, active = well fitted curve in the direction sought with a large enough effect; inconclusive = small, poorly fitted or top-dose-only effect, or another doubt; inactive = no such curve, though single readings can be large; an effect the other way counts as inactive or inconclusive. Unless noted, % is scaled to controls: 0 for no effect and ±100 for the full control effect.

SMILES | TDP1 cell CPT | DT40 TDP1 no CPT | HT1080-NT tox | HT1080 IDH1KD tx | IL1B secr inh
O=C(CC1CCCC1)Nc1cc(S(=O)(=O)N2CCOCC2)ccc1O | 8.2µM* | ? | 4% | 3% | 21
COc1ccc(OC)c(S(=O)(=O)NC(=O)C2(C)CCN2C(=O)Cc2ccccc2Cl)c1 (stereo unspecified) | 11% | 5% | 10% | ? | 26
COc1ccc2ccccc2c1CN1CCc2nnc(CNC(=O)c3cccc(F)c3)n2CC1 | 12% | -24% | . | . | .
CC1=C(C(=O)OC(C)C)C(c2cccc(F)c2)n2ncnc2N1 (stereo unspecified) | 15µM* | 16µM* | -2% | 2% | 44
COc1cc(OC)c(OC)cc1/C=C/c1ccc2ccccc2[n+]1C | 0.89µM* | 0.71µM* | . | . | .
NC(=O)NC(=O)C(c1ccccc1)N1CCN(S(=O)(=O)Cc2ccccc2)CC1 (stereo unspecified) | -3% | -5% | -2% | -2% | 3
CCC1=Nc2cc(C(=O)NCCN3CCOCC3)ccc2Sc2ccc(C)cc21 | -10% | 0% | -3% | -10% | 10
Cc1cc(C)c(OCCNCc2ccccc2)c(C)c1 | ? | ? | -17% | -30% | -54*
COc1ccc(CCNc2nc(=S)[nH]c3cc(OC)c(OC)cc23)cc1OC | -29% | ? | -6% | 1% | 15
CCc1ccccc1NC(=O)N1CC(CC)Oc2ccc(Cl)cc21 (stereo unspecified) | 21µM* | ? | . | . | .
O=C(NCCCN1CCN(Cc2ccccc2)CC1)C1CCN(c2nnc(-n3cccc3)s2)CC1 | ? | 26µM* | -2% | -4% | 0
COc1ccc(CCC(=O)NCC(=O)OCc2ccccc2)cc1 | -1% | 9% | 8% | 16% | 14
CCN1CCN(C(=O)c2ccc3c(Cl)c4c(nc3c2)CCCC4)CC1 | ? | ? | -21% | -10% | -78*
COc1ccc(-c2cn3c(n2)sc2cc(C(=O)NC4CCCCCC4)ccc23)cc1 | ? | 7.3µM* | . | . | .
COc1ccc2c(c1)OC[C@H]1[C@H]2N2C(=O)CN(CCc3c[nH]c4ccccc34)C(=O)[C@@]2(C)[C@H]1c1ccccc1 | ? | ? | -21% | -1% | -23
CCc1ccc(NS(=O)(=O)c2cc3c(cc2C)n(C)c(=O)c(=O)n3C)cc1 | 15µM* | 13µM* | -9% | -7% | 0
O=C(NCc1ccc2c(c1)OCO2)C1CCN(c2nccc(C(F)(F)F)n2)CC1 | -4% | 0% | -6% | 15% | 4
COc1ccc(Nc2nc3c(S(=O)(=O)c4ccccc4)nnn3c3ccsc23)cc1OC | -11% | -7% | . | . | .
CCCCN1CCC(COC(=O)c2cc(Cl)c(N)c3c2OCCO3)CC1 | 5% | -25% | 11% | -4% | -14
COc1cc(OC)cc(C(=O)OCC(=O)Nc2ccc(N3CCCCC3)cc2)c1 | -23% | -20% | 0% | -23% | 23
Nc1nc(NCc2ccc(Cl)c(Cl)c2)c2[nH]cnc2n1 | ? | 13µM* | . | . | .
COc1cccc(NC(=O)Nc2ccc3nc(N4CCN(C)CC4)cc(C)c3c2)c1 | ? | 15µM* | . | . | .
COc1cc(OC)cc(C(=O)N[C@H](C(=O)Nc2nc(-c3cc(OC)ccc3OC)cs2)C(C)C)c1 | -3% | ? | -7% | -13% | .
C/C(=N\NC(=O)Cc1ccccc1)c1cccnc1 | 9% | 13% | 1% | 6% | -25
Cc1ccc(C(=O)OCC(=O)Nc2nc(-c3ccccc3)cs2)cc1NC(=O)c1ccco1 | ? | ? | 3% | -10% | -80*
CCOC(=O)c1cccc(NC(=O)CCc2c(C)nn(-c3ccc(N4CCCC4)nn3)c2C)c1 | ? | 21µM* | . | . | .
